Laboratory results: PubChem BioAssay AID488890 (Southern Research Specialized Biocontainment Screening …, 2010)
The campaign covered roughly 320,000 compounds. About 1,300 (0.41%) were called active. Inconclusive results (about 3%) are left out. How the calls were made is not given here. Not all results are given here. Entries with a potency or affinity are not part of this list.

experiment: growth inhibition of non-replicating M. tuberculosis (AID 488890); conditions: Mycobacterium tuberculosis non-replicating, at 25 µM, stronger effect = higher value;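 further: plate controls were DMSO cells for no effect and high antibiotic wells for full effect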

**Q.** Which inhibition does the source give for `CC1c2[nH]c3ccccc3c2C[C@H]2C(=O)N(CCCN(C)C)CC(=O)N12` (some centres undefined) here?
**A.** -5.98%

**Q.** Which inhibition does the source give for `Cc1ccc(C(=O)CCNc2ccccc2)o1` here?
**A.** -1.75%

**Q.** For `Cc1ccc(C(=O)Nc2ccc(NC(=O)c3ccc(C)o3)cc2)o1`, which inhibition is on record?
**A.** 0.92%

**Q.** With `Cc1ccc(NC(=O)COC(=O)c2cc(=O)c3ccccc3o2)c(Br)c1` as the compound, how does the inhibition read?
**A.** 6.59%

**Q.** For `CCN1C(=O)C(=Cc2cc(C)n(C3CC3)c2C)C(=O)N(CC)C1=S`, which inhibition is on record?
**A.** 69.5%

**Q.** For `Cc1cc(/C=C2\SC(=S)NC2=O)c(C)n1C1CC1`, which inhibition is on record?
**A.** 43.8%

**Q.** Which inhibition does the source give for `CCCS(=O)(=O)C/C(N)=N/OC(=O)c1ccc(Cl)cc1` here?
**A.** 3.52%

**Q.** Which inhibition does the source give for `COc1ccc(NC(=O)CN(C)CC(=O)Nc2ccccc2SC)cc1` here?
**A.** -4.75%

**Q.** Which inhibition does the source give for `O=C(Nc1nc2c(F)cc(F)cc2s1)c1ccco1` here?
**A.** 36.2%

**Q.** With `Cc1onc(-c2ccccc2)c1C(=O)Nc1nc(-c2cc(F)ccc2F)cs1` as the compound, how does the inhibition read?
**A.** -10.6%

**Q.** For `O=C(NNc1nc2c(F)cc(F)cc2s1)c1ccccc1`, which inhibition is on record?
**A.** -1.93%

**Q.** With `Cc1csc(NC(=O)c2cnccn2)n1` as the compound, how does the inhibition read?
**A.** 16.7%

**Q.** With `COCC(=O)Nc1nc2ccc(C)cc2s1` as the compound, how does the inhibition read?
**A.** 49%

**Q.** Which inhibition does the source give for `Cc1ccc(C)c(-c2csc(NC(=O)c3c(C)noc3C)n2)c1` here?
**A.** -15%

**Q.** Which inhibition does the source give for `O=C(Nc1nc(-c2cc(F)ccc2F)cs1)C1=COCCO1` here?
**A.** 22.8%

**Q.** With `CCOCC(=O)Nc1nc2ccc(OCC)cc2s1` as the compound, how does the inhibition read?
**A.** 80%

**Q.** With `CC(C)Cc1ccc(CN2CCCC(NC(=O)CCN3CCOCC3)C2)cc1` (centres undefined) as the compound, how does the inhibition read?
**A.** 34.5%

**Q.** With `CCS(=O)(=O)N1CCC(C(=O)Oc2ccc(C(=O)OC)cc2)CC1` as the compound, how does the inhibition read?
**A.** 4.94%

**Q.** For `O=C(Nc1nc2ccc(F)cc2s1)c1cccs1`, which inhibition is on record?
**A.** 33.5%

**Q.** Which inhibition does the source give for `Cc1ccc2nc(NC(=O)COC(=O)c3ccccn3)sc2c1` here?
**A.** 76.5%

**Q.** For `CSc1ncccc1C(=O)Nc1ncc(C)s1`, which inhibition is on record?
**A.** 13.3%

**Q.** With `O=C(Nc1nc2ccc(F)cc2s1)Oc1ccccc1` as the compound, how does the inhibition read?
**A.** 6.26%

**Q.** With `Cc1ccc2nc(NC(=O)c3ccccc3F)sc2c1` as the compound, how does the inhibition read?
**A.** 2.6%

**Q.** With `Cc1cnc(NC(=O)c2ccncc2)s1` as the compound, how does the inhibition read?
**A.** -17.1%

**Q.** With `CCc1ccc(C(=O)NNc2cc(Cl)cc(Cl)c2)cc1` as the compound, how does the inhibition read?
**A.** 67.2%

**Q.** Which inhibition does the source give for `CN(C)c1ccc(NC(=O)CCCCCn2nnc3ccccc3c2=O)cc1` here?
**A.** 2.13%

**Q.** With `O=[N+]([O-])c1cccc(-c2nnc(-c3ccccc3F)o2)c1` as the compound, how does the inhibition read?
**A.** 35.9%

**Q.** For `O=[N+]([O-])c1cccc(-c2nnc(-c3ccccc3)o2)c1`, which inhibition is on record?
**A.** 75.3%

**Q.** For `Cc1ccc(C(=O)Nc2ccc(C(=O)N/N=C/c3ccc(C)o3)cc2)cc1`, which inhibition is on record?
**A.** 9.26%

**Q.** Which inhibition does the source give for `Cc1cccc(NC(=O)CCNS(=O)(=O)c2ccc(Cl)cc2)c1` here?
**A.** -5.22%

**Q.** Which inhibition does the source give for `CCOC(=O)C1(Cc2ccc(OC)cc2)CCN(C(=O)CN2CCOC2=O)CC1` here?
**A.** -7.21%

**Q.** Which inhibition does the source give for `CN(C)S(=O)(=O)c1ccc(Oc2ccccc2)cc1` here?
**A.** 27.6%

**Q.** With `CN(C)S(=O)(=O)c1ccc(C(=O)OCCc2ccccc2)cc1` as the compound, how does the inhibition read?
**A.** 42.9%

**Q.** Which inhibition does the source give for `COc1cc(/C=N/Nc2ccc(Cl)c(C(=O)O)c2)ccc1OC(=O)c1ccc(F)cc1` here?
**A.** 52.6%

**Q.** Which inhibition does the source give for `O=C(NC(NNc1ccc([N+](=O)[O-])cc1)(C(F)(F)F)C(F)(F)F)c1ccc(F)cc1` here?
**A.** 29.8%

**Q.** With `Nc1ccc(C(=O)N/N=C2\CCCc3c2[nH]c2ccccc32)cc1` as the compound, how does the inhibition read?
**A.** 19.8%

**Q.** Which inhibition does the source give for `CC(C)c1ccc2[nH]c3c(c2c1)CCCC3=O` here?
**A.** 6.88%

**Q.** With `O=C(NN=C1CCCCCC1)c1ccncc1` as the compound, how does the inhibition read?
**A.** 70.4%

**Q.** With `O=C(N/N=C1\CCCc2c1[nH]c1ccc([N+](=O)[O-])cc21)c1ccncc1` as the compound, how does the inhibition read?
**A.** -12.5%

**Q.** With `CC1=C(/C=C/C(C)=C/C=C/C(C)=C/C(=O)O)C(C)(C)CCC1` as the compound, how does the inhibition read?
**A.** 15.6%

**Q.** With `CC(/C=C/c1ccc2c(c1)OCO2)=N\NC(=O)c1cccc([N+](=O)[O-])c1` as the compound, how does the inhibition read?
**A.** 68.6%

**Q.** With `CC1=C(/C=C/C(=O)O)C(C)(C)CCC1` as the compound, how does the inhibition read?
**A.** 13.1%

**Q.** With `C/C(=N\NC(=O)c1cccc([N+](=O)[O-])c1)c1ccncc1` as the compound, how does the inhibition read?
**A.** 8.18%

**Q.** For `COc1cc(NC(=O)CN2CCN(c3ccccc3)CC2)c(C)cc1[N+](=O)[O-]`, which inhibition is on record?
**A.** -14%

**Q.** For `O=C1C(c2ccccc2)=C(N2CC2)c2ccccc21`, which inhibition is on record?
**A.** 15.4%

**Q.** With `Nc1c(C(=O)c2ccccc2)sc2c1c(=O)[nH]c(=O)n2-c1ccccc1` as the compound, how does the inhibition read?
**A.** 6.25%

**Q.** For `CCOC(=O)c1nn(-c2ccc(F)cc2)c2nc(Nc3ccccc3)cc(=O)n12`, which inhibition is on record?
**A.** 75.5%

**Q.** For `CCOC(=O)c1nn(-c2cccc(Cl)c2)c2nc(Nc3ccccc3)cc(=O)n12`, which inhibition is on record?
**A.** 63.6%

**Q.** For `Cc1cc(C(=O)N2CCCC(N3CCN(c4ccccc4C)CC3)C2)n(C)n1` (centres undefined), which inhibition is on record?
**A.** 8.85%

**Q.** With `CCN1CCN(C2CC(=O)NC2=O)CC1` (centres undefined) as the compound, how does the inhibition read?
**A.** -2.18%

**Q.** With `Cc1ccc(NC(=O)C2CCN(C(=O)N3CCOc4ccccc43)CC2)cc1` as the compound, how does the inhibition read?
**A.** 25.7%

**Q.** With `Oc1ccc(Br)cc1CN1CCCCCCC1` as the compound, how does the inhibition read?
**A.** 8.51%

**Q.** Which inhibition does the source give for `Oc1ccc2ccccc2c1CN1CCCC1` here?
**A.** 21.4%

**Q.** For `O=C(NC1CCCCC1)C1CCCN(S(=O)(=O)c2cccc3cccnc23)C1` (centres undefined), which inhibition is on record?
**A.** -8.57%

**Q.** Which inhibition does the source give for `CCOC(=O)c1cc(=O)cc(C(=O)OCC)o1` here?
**A.** -3.36%

**Q.** With `CCOC(=O)c1cc(=O)c2c([N+](=O)[O-])ccc(OC)c2o1` as the compound, how does the inhibition read?
**A.** -14.2%

**Q.** For `COc1cccc(C(=O)NCC(=O)NCc2cc(=O)n(C)c(=O)n2C)c1OC`, which inhibition is on record?
**A.** -9.9%

**Q.** For `O=C1CNC(=S)N1C1CCCCCC1`, which inhibition is on record?
**A.** 0.27%

**Q.** With `O=C(CCN1C(=O)S/C(=C/c2ccc(F)cc2)C1=O)Nc1ccc(O)c(C(=O)O)c1` as the compound, how does the inhibition read?
**A.** -1.86%

**Q.** Which inhibition does the source give for `O=C(CCN1C(=O)S/C(=C\c2ccc(F)cc2)C1=O)Nc1ccc(O)cc1C(=O)O` here?
**A.** 24.1%

**Q.** For `CCCn1c(=O)c2ccccc2n2c(SCc3nnc(-c4ccccc4Br)o3)nnc12`, which inhibition is on record?
**A.** -5.68%

**Q.** For `COC(=O)c1ccn(-c2nc(-c3ccco3)cc(C(F)(F)F)n2)n1`, which inhibition is on record?
**A.** -17.4%

**Q.** With `O=C(COc1ccccc1Cl)c1ccc2c(c1)CCCC2` as the compound, how does the inhibition read?
**A.** 38.7%

**Q.** Which inhibition does the source give for `Cc1ccc(CCC(=O)Nc2ccc([N+](=O)[O-])cc2Cl)o1` here?
**A.** 75.5%

**Q.** Which inhibition does the source give for `Cc1ccc(CCC(=O)Nc2ccc(N(C)C)cc2)o1` here?
**A.** 39.5%

**Q.** Which inhibition does the source give for `Cc1ccc(C)c(NC(=O)CCc2ccc(C)o2)c1` here?
**A.** 79.3%

**Q.** Which inhibition does the source give for `Cc1ccc(CCC(=O)Nc2ccc(Cl)cc2)o1` here?
**A.** 79.5%

**Q.** With `Cc1ccc(NC(=O)CCc2ccc(C)o2)c(C)c1` as the compound, how does the inhibition read?
**A.** 68.3%

**Q.** Which inhibition does the source give for `Cc1cccc(NC(=O)CCc2ccc(C)o2)c1` here?
**A.** 25.7%

**Q.** For `Cc1cccn2c(=O)c3cc(S(=O)(=O)c4ccccc4)c(=N)n(Cc4cccnc4)c3nc12`, which inhibition is on record?
**A.** -4.09%

**Q.** For `Cc1ccc(C(=O)N2CCC(C(=O)Nc3cccc([N+](=O)[O-])c3)CC2)cc1`, which inhibition is on record?
**A.** 28.6%

**Q.** Which inhibition does the source give for `Cc1ccccc1NC(=O)Cn1nc(C(=O)O)c2ccccc2c1=O` here?
**A.** -3.67%

**Q.** With `Cc1ccc(C)c(-n2c(-c3csc(C)c3)n[nH]c2=S)c1` as the compound, how does the inhibition read?
**A.** 11.6%

**Q.** For `CCCC(=O)Nc1ccc(C2C(=O)c3ccccc3C2=O)cc1`, which inhibition is on record?
**A.** -4.62%
